# Test results: PubChem BioAssay AID588458 (Sanford-Burnham Center for Chemical Genomics, 2011)
# Screen size: about 360,000 compounds; about 3,000 (0.83%) were called active. The list comes from a sample in which actives are over-represented; it also holds similar structures and randomly drawn compounds. A number with no mark means an inactive call. Rule as the data show it: active = inhibition above about 50%; inactive = the rest.
# Biological target: DNA (cytosine-5)-methyltransferase 1 (Homo sapiens) (UniProt P26358)
# Assay: inhibition of DNA methyltransferase DNMT1 – biochemical, molecular beacon, fluorescence, HinP1I cleavage, uHTS, primary screen (AID 588458)
# Conditions: at 10 µM, hits give high values
# Sequence of DNA (cytosine-5)-methyltransferase 1 (Homo sapiens) (P26358 504-1616 limits assumed): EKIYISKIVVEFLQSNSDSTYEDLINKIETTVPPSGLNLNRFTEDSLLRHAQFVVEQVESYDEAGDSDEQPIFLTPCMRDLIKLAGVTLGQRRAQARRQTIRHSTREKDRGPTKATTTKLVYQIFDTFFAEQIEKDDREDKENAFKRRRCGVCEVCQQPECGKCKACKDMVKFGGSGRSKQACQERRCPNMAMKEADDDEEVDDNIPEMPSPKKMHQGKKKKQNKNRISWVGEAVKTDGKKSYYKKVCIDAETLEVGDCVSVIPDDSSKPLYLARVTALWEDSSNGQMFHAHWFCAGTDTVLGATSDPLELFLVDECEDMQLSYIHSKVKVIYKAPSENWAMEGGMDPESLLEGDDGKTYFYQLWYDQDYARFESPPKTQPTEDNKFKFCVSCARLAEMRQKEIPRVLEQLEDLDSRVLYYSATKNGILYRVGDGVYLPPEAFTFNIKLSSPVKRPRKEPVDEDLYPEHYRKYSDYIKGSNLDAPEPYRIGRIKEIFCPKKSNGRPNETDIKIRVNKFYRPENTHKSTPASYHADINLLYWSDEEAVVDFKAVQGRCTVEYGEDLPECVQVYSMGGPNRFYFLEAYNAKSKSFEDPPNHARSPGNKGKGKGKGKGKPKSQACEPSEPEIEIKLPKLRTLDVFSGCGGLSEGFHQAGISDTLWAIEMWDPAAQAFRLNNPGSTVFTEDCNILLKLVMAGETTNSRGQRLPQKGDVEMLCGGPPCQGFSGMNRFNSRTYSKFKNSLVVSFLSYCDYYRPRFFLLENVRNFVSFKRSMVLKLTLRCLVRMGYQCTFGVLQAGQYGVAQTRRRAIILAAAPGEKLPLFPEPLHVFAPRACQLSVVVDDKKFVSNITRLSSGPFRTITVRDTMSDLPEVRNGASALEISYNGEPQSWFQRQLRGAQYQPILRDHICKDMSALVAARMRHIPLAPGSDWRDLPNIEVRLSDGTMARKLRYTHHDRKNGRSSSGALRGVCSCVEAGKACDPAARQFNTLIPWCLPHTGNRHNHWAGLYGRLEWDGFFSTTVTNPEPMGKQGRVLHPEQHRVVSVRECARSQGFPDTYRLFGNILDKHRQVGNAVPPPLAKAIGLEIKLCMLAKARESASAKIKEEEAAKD
row,Structure (SMILES),inhibition (reported as % activation of signal)
1,COc1ccc(C(=O)OCC(=O)NCCCc2ccccc2)cc1OC,0.32%
2,CC1C(=O)N(Cc2cn(CC3CCCCC3)nn2)CCS(=O)(=O)N1Cc1ccc(-c2cccc(N(C)C)c2)cc1 (stereo not given),-9.42%
3,CCN(C(=O)CSc1nc(N)cc(=O)[nH]1)C1CCS(=O)(=O)C1 (stereo not given),84.1% (active)
4,NC1=CC(=O)C(=O)c2cccnc21,100% (active)
5,CCCCN1CC(CO)Oc2cccc(F)c2S1(=O)=O (stereo not given),0.29%
6,O=C(CCN1C(=O)C2C3CCC(C3)C2C1=O)Nc1ccc(Cl)cc1Cl (stereo not given),-0.32%
7,O=C(Nc1ccc2ccccc2c1)Nc1ccc2snnc2c1,-8.95%
8,COc1ccc(OC)c(NC(=O)c2cc(-c3cc(F)ccc3OCC3CCCO3)n[nH]2)c1 (stereo not given),105% (active)
9,COc1ccc(Cl)cc1NC(=O)CN(C)C(=O)c1cn(-c2ccccc2)nc1-c1cccs1,-24.5%
10,COc1ccc(OCC(=O)NNC(=O)c2ccc(-c3ccccc3)cc2)cc1,59.6% (active)
11,Cc1ccc(-c2nnc(-c3ccc(NC(=O)c4cccs4)cc3)o2)cc1,62.6% (active)
12,CCOc1cc(/C=C/C(=O)OCC(=O)NCCN2C(=O)CSC2=O)ccc1OCC(C)C,8.03%
13,CCOc1cc(C(=O)Nc2c(C)ccc3nsnc23)cc(OCC)c1OCC,1.78%
14,COC(=O)/C(=C\Nc1ccccc1)NC(=O)c1ccc(Cl)cc1Cl,-1%
15,Nc1nnn(CC(=O)N/N=C/c2ccccc2)n1,0.13%
16,C=CCn1c(=NC(=O)c2ccc(S(=O)(=O)N3CCCC3)cc2)sc2cc(NC(C)=O)ccc21,57.7% (active)
17,C=CCOC(=O)C1=C(C)NC(C)=C(C(=O)OCC=C)C1c1cccs1,13.3%
18,C=CCC[C@H](Cc1ccc(F)cc1)C(=O)OC[C@@H](Cc1c[nH]c2ccccc12)NC(=O)[C@H](CC=C)CC(=O)N[C@H](CO)Cc1ccccc1,4.02%
19,COc1cccc(C=CC(=O)C=CC=Cc2ccccc2)c1,13.2%
20,CC1CCCCC1NC(=O)c1cc(=O)[nH]c2ccccc12 (stereo not given),3.02%
21,CC(NC(=S)NC1CCCCC1)C(c1ccccc1)N1CCOCC1 (stereo not given),1.12%
22,Cn1cnc(C(F)(F)F)c1-c1ccc([N+](=O)[O-])cc1,3.01%
23,Cc1ccc(NC(=O)Cn2c(=O)n(CCC(=O)NC3CCN(Cc4ccccc4)CC3)c(=O)c3ccccc32)cc1,1.32%

row,Structure (SMILES),inhibition (reported as % activation of signal)
1,CCCc1cc(=O)[nH]c(SCC(=O)Nc2sc3c(c2C#N)CCCC3)n1,-0.63%
2,COc1ccc(NC(=O)CCCC2CCCCC2)c(OC)c1,1.18%
3,Cc1ccc(NC(=O)OCCNC(=O)c2ccncc2)cc1,0.6%
4,CCCNC(=O)C1(C)CCN1C(=O)Cc1ccc(-c2ccccc2)cc1 (stereo not given),-1.26%
5,COC(=O)C(NC(C)=O)(Nc1nc2c(s1)CCCC2)C(F)(F)F (stereo not given),0.31%
6,CCOc1cc(CNCCN(C)C)c(Cl)cc1OCC(=O)NCCc1ccccc1,2.37%
7,CCN(CC)P(=O)(C(NC(=O)OC)C(F)(F)C(F)(F)C(F)(F)C(F)F)N(CC)CC (stereo not given),0.14%
8,COc1ccc(Cl)cc1S(=O)(=O)Nc1cccc(C(=O)O)c1,-3.3%
9,Cc1cnc(CN(C)C(=O)C2CCC(=O)N(CCc3cccc(F)c3)C2)[nH]1 (stereo not given),1.88%
10,OCCCC1CCCCN1Cc1nc(Cc2ccccc2Cl)no1 (stereo not given),0.35%
11,O=C(c1cc(-c2ccco2)nc2ccccc12)N(Cc1nnc(-c2ccc(Cl)cc2)o1)C1CC1,13.4%
12,C=CC[C@H](CC(=O)NCCO)C(=O)N[C@@H](COC(=O)[C@@H](CC=C)Cc1ccc(F)cc1)Cc1c[nH]c2ccccc12,-10.1%
13,COc1ccc2c(c1)c(=O)c(C(=O)c1ccc(Cl)cc1)cn2CC(=O)Nc1ccc(F)cc1,59.8% (active)
14,CCOC(=O)C/C(C)=N\Nc1ccc([N+](=O)[O-])cc1[N+](=O)[O-],8.42%
15,O=C1CSc2ccc(S(=O)(=O)NCc3ccccc3)cc2N1,-1.62%
16,COCC(=O)N(C)[C@H]1C[C@H]2c3cc(Oc4ccccc4C)ccc3CCN2C(=O)[C@H]1[C@H](C)O,-0.44%
17,c1ccc2c(-c3nn4nnnc4c4ccccc34)cccc2c1,-1.65%
18,CCOC(=O)/C(C#N)=C/c1ccc(OCC(=O)Nc2ccccc2)c(OC)c1,59.5% (active)
19,O=S(=O)(Nc1n[nH]c(C(F)(F)F)n1)c1ccccc1,-0.37%
20,CCOC(=O)c1sc(N(Cc2ccccc2)C(=O)CN2C(=O)CN(C)C2=O)nc1C,-3.6%
21,CCCCNC(=O)C1CCCNC1=O (stereo not given),2.28%
22,CC1CCN(C(=O)C2CCN(S(=O)(=O)N3CCC4(CC3)OCCO4)CC2)CC1,1.13%
